Assay outcomes from PubChem.
OTUD3 block – blocks human OTUD3 ubiquitin-rhodamine cleavage; Q5T2D3; purified OTUD3, Ub-rhodamine fluorescence, 2 h; inhibition, % at 25 µM; 47,000 compounds, 0.7% hits
Target sequence (Q5T2D3 whole entry, looked up): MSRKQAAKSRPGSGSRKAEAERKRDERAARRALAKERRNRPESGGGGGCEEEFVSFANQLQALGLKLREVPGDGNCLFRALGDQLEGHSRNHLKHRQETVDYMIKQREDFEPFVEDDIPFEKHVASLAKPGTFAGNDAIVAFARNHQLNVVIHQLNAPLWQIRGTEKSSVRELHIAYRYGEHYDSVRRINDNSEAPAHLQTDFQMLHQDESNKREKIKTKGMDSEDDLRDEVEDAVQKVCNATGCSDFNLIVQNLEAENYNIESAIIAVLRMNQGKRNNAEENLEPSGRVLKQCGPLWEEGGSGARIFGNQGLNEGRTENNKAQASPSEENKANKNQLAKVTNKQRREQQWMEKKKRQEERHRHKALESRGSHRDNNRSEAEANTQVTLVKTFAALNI
USP28 inh – blocks human USP28 ubiquitin-rhodamine cleavage | Q96RU2 | purified USP28, Ub-rhodamine cleavage fluorescence, 30 min | inhibition, % at 25 µM | 47,000 compounds, 3% hits | AID 1645857
USP30 block – blocks human USP30 ubiquitin-rhodamine cleavage; Q70CQ3; AID 1645860; inhibition, % at 25 µM; 47,000 compounds, 5.3% hits; purified USP30, Ub-rhodamine cleavage fluorescence
USP17 inh – blocks human USP17 ubiquitin-rhodamine cleavage; purified USP17, Ub-rhodamine cleavage fluorescence, 3 h; inhibition, % at 50 µM; 47,000 compounds, 6.5% hits
* hit, by the source's call. Hits are enriched below; roughly 11% of the tested compounds scored in any of these assays. Rule as the data show it: active = inhibition above about 30%; inactive = the rest.

For Cc1cc(CSc2ncccc2C(=O)Nc2ccnn2Cc2cccnc2)no1 the results were OTUD3 block 81*, USP28 inh 1, USP30 block 12 and USP17 inh -4.
For CCCCOc1ccc(C(=O)N/C(=C\c2ccc(Cl)cc2)C(=O)NCCc2c(C)[nH]c3ccccc23)cc1 the results were OTUD3 block -10, USP28 inh -3, USP30 block -33 and USP17 inh -3.
Screening O=C(c1cn(-c2cccc(F)c2)nn1)N1CCc2ccccc2C1 returned OTUD3 block 7, USP28 inh 1, USP30 block 11 and USP17 inh 55*.
`Cc1ccc(CSc2nc3c(c(N(C)C)n2)CCCC3)cc1` gave OTUD3 block 24, USP28 inh 47*, USP30 block 33* and USP17 inh 14.
`CC(=O)Nc1ccc(S(=O)(=O)Nc2cc(-c3ccccc3)nn2C)cc1` gave OTUD3 block 0, USP28 inh -4, USP30 block 1 and USP17 inh 1.
`O=S1(=O)CCN2C(c3ccccc3Cl)=CSC2=N1` gave OTUD3 block 3, USP28 inh 1, USP30 block -17 and USP17 inh -11.
COc1ccc(-c2oc3ncnc(NCc4ccco4)c3c2-c2ccc(OC)cc2)cc1 was read as OTUD3 block 14, USP28 inh 10, USP30 block 14 and USP17 inh 30*.
Screening Nc1ccccc1SC(CC(=O)c1ccc(Cl)cc1)c1ccsc1 (stereo not drawn) returned OTUD3 block 6, USP28 inh 12, USP30 block -16 and USP17 inh 53*.
Screening Cn1c(N)c(C(=O)CSc2nnc(COc3ccc(Cl)cc3)n2Cc2ccccc2)c(=O)n(C)c1=O returned OTUD3 block 11, USP28 inh 8, USP30 block 22 and USP17 inh 20.
`Cc1cc(C)n(-c2ccc(C(=O)Nc3cccc(S(=O)(=O)N4CCCC4)c3)cc2)n1` gave OTUD3 block 1, USP28 inh 69*, USP30 block 74* and USP17 inh 29.
`COc1ccc(S(=O)(=O)N2CCCCC2)cc1NC(=O)COc1ccccc1C` gave OTUD3 block -83, USP28 inh -15, USP30 block -149 and USP17 inh -31.
For COc1ccc(C(=O)N2CCN(Cc3cc(=O)n4ccccc4n3)CC2)cc1 the results were OTUD3 block 19, USP28 inh 18, USP30 block 36* and USP17 inh 20.
For C[C@H](NC(=O)[C@@H]1Cc2c([nH]c3ccccc23)C2c3ccccc3C(=O)N21)C(=O)NCc1ccc2c(c1)OCO2 (stereo partly drawn) the results were OTUD3 block 16, USP28 inh 10, USP30 block -49 and USP17 inh 34*.
Cc1ccc(NC(=O)CSc2nc3c(cc2C#N)C(=O)CCC3)cc1 was read as OTUD3 block 10, USP28 inh 0, USP30 block 0 and USP17 inh 55*.
Cc1c(C)n(-c2ccccc2)c2ncn(CC(=O)NCCCc3ccccc3)c(=O)c12 was read as OTUD3 block -1, USP28 inh -2, USP30 block -1 and USP17 inh 70*.
`Cc1noc(C)c1CN1CCC(NC(=O)c2ccc(F)c(Cl)c2)C1` (stereo not drawn) gave OTUD3 block -8, USP28 inh -8, USP30 block -25 and USP17 inh -10.
`CC[C@H](C)[C@H](NC(=O)[C@H]([C@@H](C)CC)N(C)C(C)=O)C(=O)N[C@H](C(=O)N[C@@H](CC(C)C)C(=O)C1(C)CO1)[C@@H](C)O` (stereo partly drawn) gave OTUD3 block 31*, USP28 inh 43*, USP30 block 22 and USP17 inh 43*.
Screening Cc1ccc(NC(=O)c2cc(-c3ccncc3)n[nH]2)cc1Cl returned OTUD3 block -3, USP28 inh 36*, USP30 block 0 and USP17 inh 2.
COc1ccc(CCn2c(-c3ccccc3)cn3c4c(=O)n(C)c(=O)n(C)c4nc23)cc1OC was read as OTUD3 block 18, USP28 inh 16, USP30 block 39* and USP17 inh 10.
For Cc1ccc(N2CCCn3c2nc2c3c(=O)n(CCc3ccccc3)c(=O)n2C)cc1 the results were OTUD3 block 4, USP28 inh 8, USP30 block 31* and USP17 inh 11.
`CCCCCCNc1ncnc2c1sc1nc(N3CCCC3)c3c(c12)CC(C)(C)OC3` gave OTUD3 block 6, USP28 inh -3, USP30 block 10 and USP17 inh 5.
Screening CCN(CC)C(=O)C1Cn2ccnc2C2(CCN(C(=O)Nc3ccc(F)cc3)CC2)O1 (stereo not drawn) returned OTUD3 block 6, USP28 inh 1, USP30 block 21 and USP17 inh 3.
For CCOc1ccc(-n2ccnc(NCc3ccc(OC)cc3)c2=O)cc1 the results were OTUD3 block 7, USP28 inh 12, USP30 block 20 and USP17 inh 4.
For COc1ccccc1NC(=O)NC1CCN(c2ccccc2)C1=O (stereo not drawn) the results were OTUD3 block -3, USP28 inh -10, USP30 block -7 and USP17 inh 12.
`COc1cc(C(=O)NCc2ccc(-c3nc4cnccc4o3)cc2)cc(OC)c1OC` gave OTUD3 block 10, USP28 inh 6, USP30 block 2 and USP17 inh 11.
Screening CC1OC(CC(=O)O)CC23OC12C(=O)c1c(O)cccc1C3=O (stereo not drawn) returned OTUD3 block 8, USP28 inh 14, USP30 block -93 and USP17 inh 63*.
For Cc1cccc(NC(=O)Nc2ccc(C)n(CC(=O)N3CCC(C)CC3)c2=O)c1 the results were OTUD3 block -4, USP28 inh -2, USP30 block 4 and USP17 inh -4.
COc1ccc(CCN(C)C(=O)COc2ncnc3ccccc23)cc1OC was read as OTUD3 block 14, USP28 inh -182 and USP30 block 32*.
O=S(=O)(c1ccc(F)cc1)N1CCN(c2cnn3cnnc3c2)CC1 was read as OTUD3 block 9, USP28 inh 8, USP30 block 5 and USP17 inh 7.
`CC(c1ccccc1)c1nc(-c2ccc(=O)[nH]c2)no1` (stereo not drawn) gave OTUD3 block 1, USP28 inh 61*, USP30 block 8 and USP17 inh -2.
CC(C)(C)c1ccc(C(=O)NCc2cccnc2)s1 was read as OTUD3 block -9, USP28 inh -8 and USP30 block -8.
CCOc1ccc2[nH]c3c(=O)n(CCC4=CCCCC4)cnc3c2c1 was read as OTUD3 block 14, USP28 inh 15 and USP30 block 17.
`COc1ccc(Cl)cc1Nc1ncnc2sccc12` gave OTUD3 block 0 and USP17 inh 52*.
O=C(CC(C(=O)c1ccccc1)c1cccs1)c1ccc(Cl)cc1 (stereo not drawn) was read as OTUD3 block 2, USP28 inh -3, USP30 block -13 and USP17 inh -24.
Screening Cc1nc(C(=O)NCc2ccc(N3CCCCC3)cc2)c(C)n1C1CCN(C)CC1 returned OTUD3 block -3, USP28 inh -4, USP30 block 0 and USP17 inh -7.
For O=C(Cc1c[nH]c2ccccc12)Nc1nc2ccccc2s1 the results were OTUD3 block 1, USP28 inh 64*, USP30 block -8 and USP17 inh 5.
